Among the test systems are SK-MEL-2 melanoma; EKVX NSCLC; SN12C renal; UO-31 renal; TK-10 renal; ACHN renal; CAKI-1 renal; A498 renal; MOLT-4 leukemia; SR leukemia; RPMI-8226 leukemia; OVCAR-8 ovarian; OVCAR-5 ovarian; OVCAR-4 ovarian; SK-OV-3 ovarian; IGROV1 ovarian; OVCAR-3 ovarian; HS 578T breast; NCI/ADR-RES ovarian.
Common to all, as to assay: NCI-60 one-dose screen, 48 h (100 = growth as untreated, 0 = no growth, -100 = all killed)
Holding throughout (settings): 10 µM unless noted

The results in this text go back to PubChem BioAssay (NCI).

This is part of a sample that, as a whole, favours compounds with a hit. Of some 83,000 tested, about 20% had one in any assay.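 Activity criterion: percent growth below 10, measured after cells in 96-well plates were exposed to a single compound concentration for 48 hours.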 Unmarked numbers belong to inactive results. Calls of active or inactive are those of the source.

With `CC1=CN2C(=O)C3C4=C(CCCC4)SC3N=C2CN1c1c(C)cccc1C` (configuration not stated), the growth with SK-MEL-2 melanoma is 116%; in the assay with EKVX NSCLC it was 81%; in the assay with SN12C renal, 99.6%; in the assay on UO-31 renal it was 90.7%; in the assay on TK-10 renal, 100%; in the assay with ACHN renal it was 96.2%. Further, the growth is 81.1% in the assay on CAKI-1 renal; 92% in the assay with A498 renal; 77% with MOLT-4 leukemia; 41.8% in the assay on SR leukemia; 54.4% in the assay on RPMI-8226 leukemia; 109% with OVCAR-8 ovarian. The growth in the assay with OVCAR-5 ovarian is 94%; in the assay on OVCAR-4 ovarian, 93.3%; in the assay on SK-OV-3 ovarian it was 114%; in the assay on IGROV1 ovarian, 107%; in the assay on OVCAR-3 ovarian it was 93.9%; in the assay with HS 578T breast it was 103%. Further, the growth in the assay on NCI/ADR-RES ovarian was 99.6%.

As for `COc1ccccc1NC(=O)N/C(N)=N/c1nc2ccccc2s1`, the growth with SK-MEL-2 melanoma was 48.6%; with EKVX NSCLC it was 53.2%; in the assay with SN12C renal, 37.1%; in the assay with UO-31 renal it was 52.9%; in the assay on TK-10 renal it was 59.3%; in the assay with ACHN renal, 42.2%. For the same molecule, the growth in the assay on CAKI-1 renal was 36.4%; in the assay with A498 renal, -10.5% (active); in the assay with MOLT-4 leukemia, 15.4%; in the assay with SR leukemia it was 9.32% (active); in the assay on RPMI-8226 leukemia it was 9.34% (active); in the assay with OVCAR-8 ovarian, 27.1%. The growth in the assay on OVCAR-5 ovarian was 34.8%; in the assay with OVCAR-4 ovarian, 50.7%; with SK-OV-3 ovarian, 40.5%; with IGROV1 ovarian, 21.8%; with OVCAR-3 ovarian, -18.9% (active); with HS 578T breast, 27.9%. The growth in the assay on NCI/ADR-RES ovarian was 4.92% (active).

As to `CCN(CC)CCN1CC(O)=C(c2nc(-c3ccc(Cl)cc3)cs2)C1=N`, the growth was 100% in the assay with SK-MEL-2 melanoma; 82.8% in the assay on EKVX NSCLC; 64.5% in the assay with SN12C renal; -24.7% (active) with UO-31 renal; 89.2% with TK-10 renal; 42.5% in the assay with ACHN renal. Further, the growth with CAKI-1 renal was 43.2%; with A498 renal, 56.5%; in the assay on MOLT-4 leukemia it was 1.18% (active); in the assay with SR leukemia, -4.58% (active); in the assay on RPMI-8226 leukemia, 13.6%; with OVCAR-8 ovarian, 44.6%. Moreover, the growth in the assay with OVCAR-5 ovarian is 66.4%; in the assay on OVCAR-4 ovarian it was 84.6%; with SK-OV-3 ovarian, 101%; in the assay with IGROV1 ovarian it was 40.8%; in the assay with OVCAR-3 ovarian, 80.5%; with HS 578T breast it was 47.2%. In the assay with NCI/ADR-RES ovarian, the growth was 69.4%.

As to `N=C1C(c2nc(-c3ccc(Br)cc3)cs2)=C(O)CN1CC1CCCO1` (configuration not stated), the growth in the assay on SK-MEL-2 melanoma was 89.8%; in the assay on EKVX NSCLC, 98.7%; in the assay on SN12C renal it was 111%; in the assay with UO-31 renal it was 20.8%; with TK-10 renal, 135%; in the assay on ACHN renal it was 88%. Moreover, the growth in the assay on CAKI-1 renal is 90.4%; in the assay with A498 renal it was 96.4%; with MOLT-4 leukemia, 70.3%; in the assay on SR leukemia, 38.9%; in the assay with RPMI-8226 leukemia, 48.5%; in the assay with OVCAR-8 ovarian, 52.7%. The growth in the assay with OVCAR-5 ovarian is 89.2%; in the assay on OVCAR-4 ovarian, 75%; in the assay with SK-OV-3 ovarian, 113%; in the assay with IGROV1 ovarian, 46.2%; in the assay with OVCAR-3 ovarian, 105%; in the assay on HS 578T breast, 89%. The growth in the assay on NCI/ADR-RES ovarian was 76.3%.

For the molecule `COc1cc(N=Nc2cc(Cc3ccc(N(C)C)cc3)c(N)cc2N(C)C)c2ncccc2c1`, the growth with SK-MEL-2 melanoma is 29.4%; with EKVX NSCLC it was 8.8% (active); in the assay on SN12C renal it was 31.2%; in the assay with UO-31 renal, -12.6% (active); in the assay on TK-10 renal it was 32.3%; in the assay with ACHN renal, -58.5% (active). For the same molecule, the growth is 13.5% in the assay with CAKI-1 renal; -8.31% (active) with A498 renal; -13.2% (active) with MOLT-4 leukemia; -13.5% (active) with SR leukemia; -53.4% (active) in the assay on RPMI-8226 leukemia; -37% (active) with OVCAR-8 ovarian. The growth is 42.8% in the assay on OVCAR-5 ovarian; -48.9% (active) in the assay with OVCAR-4 ovarian; -0.131% (active) with SK-OV-3 ovarian; 7.41% (active) in the assay on IGROV1 ovarian; -28.7% (active) in the assay with OVCAR-3 ovarian; 18.3% with HS 578T breast. In the assay with NCI/ADR-RES ovarian, the growth is -17.8% (active).

Consider `Cn1c2c(c3ccc(Cl)c(Cl)c31)C(C#N)C1(CCNCC1)NC2=O` (configuration not stated), for which the growth in the assay with SK-MEL-2 melanoma is 11.5%; in the assay with EKVX NSCLC it was 46.2%; in the assay on SN12C renal, 44.2%; in the assay with UO-31 renal, 31.7%; with TK-10 renal, 38.3%; in the assay on ACHN renal, 26.8%. In addition, the growth with CAKI-1 renal was 29.6%; in the assay on A498 renal, 44.9%; with MOLT-4 leukemia it was 15.6%; in the assay with SR leukemia, 13.6%; in the assay on RPMI-8226 leukemia it was 14.2%; with OVCAR-8 ovarian, 67.8%. Moreover, the growth in the assay with OVCAR-5 ovarian was 62.1%; in the assay on OVCAR-4 ovarian, 53.5%; with SK-OV-3 ovarian, 68.7%; in the assay on IGROV1 ovarian, -19.3% (active); with OVCAR-3 ovarian, 48.1%; in the assay with HS 578T breast it was 35.1%. Further, in the assay with NCI/ADR-RES ovarian, the growth was 68.5%.

For `Cc1ccc(-c2cc3c(cc2O)C2CCCCC2(N2CCOCC2)O3)cc1` (configuration not stated), the growth in the assay with SK-MEL-2 melanoma was 101%; with EKVX NSCLC, 107%; in the assay on SN12C renal, 93.1%; in the assay on UO-31 renal it was 84.5%; with TK-10 renal it was 116%; with ACHN renal it was 112%. Besides, the growth with CAKI-1 renal is 96%; in the assay on A498 renal it was 114%; in the assay on MOLT-4 leukemia it was 84.1%; with SR leukemia, 86%; in the assay on RPMI-8226 leukemia, 96%; in the assay with OVCAR-8 ovarian it was 102%. Besides, the growth in the assay on OVCAR-5 ovarian was 110%; in the assay on OVCAR-4 ovarian, 91%; with SK-OV-3 ovarian, 104%; with IGROV1 ovarian, 104%; in the assay on OVCAR-3 ovarian it was 110%; with HS 578T breast, 108%. Also, the growth in the assay on NCI/ADR-RES ovarian was 99.1%.

Consider `C=CCOC1=CC(=O)c2ccccc2C1=O`, for which the growth was 60.5% in the assay with SK-MEL-2 melanoma; 116% with EKVX NSCLC; 82.9% in the assay with SN12C renal; 74.2% in the assay on UO-31 renal; 113% in the assay on TK-10 renal; 83% in the assay with ACHN renal. In addition, the growth was 101% in the assay with CAKI-1 renal; 74.6% in the assay with A498 renal; 65.8% in the assay on MOLT-4 leukemia; 9.62% (active) in the assay with SR leukemia; 92.7% in the assay on RPMI-8226 leukemia; 57.2% in the assay with OVCAR-8 ovarian. Also, the growth in the assay with OVCAR-5 ovarian is 110%; in the assay with OVCAR-4 ovarian, 42.1%; in the assay on SK-OV-3 ovarian it was 109%; in the assay on IGROV1 ovarian, 85.5%; with OVCAR-3 ovarian it was -13.4% (active); in the assay on HS 578T breast, 81.7%. Besides, the growth in the assay with NCI/ADR-RES ovarian is 60.1%.
